Assay outcomes as filed in PubChem BioAssay.
Most compounds without a hit are left out; they make up all but 3.5% or so of the library.
GPR151 activ = activates the human receptor GPR151; AID 1508602; activation, % at 11.2 µM; Q8TDV0; PathHunter beta-arrestin GPR151 cells, luminescence; 1% of 650,000 active; in the data active = activation above about 4.9%;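 also: 0% = median of compound wells and 100% = cells with positive control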
TEAD-YAP block = TEAD-YAP interaction inhibition; inhibition, % at 9.12 µM; 1.4% of 640,000 active; HEK-TIYL cells, TEAD-Gal4/YAP UAS-luciferase luminescence; AID 1259422; in the data active = inhibition above about 32%;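 also: 0% = median of test compound wells and 100% = reference inhibitor wells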
FBW7 activator = activators of human E3 ligase FBW7. Q969H0. AlphaScreen FBW7–phospho-cyclin E peptide binding, activator screen. normalized activity (activation), % at 26.1 µM. 0.13% of 650,000 active; in the data active = normalized activity above about 1.9%;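 also: purified mutant Fbw7 with reduced substrate affinity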
MITF primary = blocks human microphthalmia-associated transcription factor | O75030 | AlphaScreen MITF homodimerization, bead proximity signal | inhibition, % at 2.6 µM | 0.91% of 650,000 active | AID 1259374; in the data active = inhibition above about 50%;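 also: 0% = vehicle wells with protein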
GPR151 conf act = human GPR151 activation, confirmation screen; activation, % at 11.2 µM; shares compounds with GPR151 activ; AID 1508609; GPR151 PathHunter beta-arrestin cells, luminescence, 90 min; % of EA-reagent control over plate median; 6,700 tested, under 10 active;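 active = mean percent activation across replicates above the confirmation screen cutoff of 4.91%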
GPR119 counter = counter-screen for GPR151 activators: effect on human GPR119; AID 1508611; shares compounds with GPR151 activ; GPR119 PathHunter beta-arrestin cells, luminescence, 90 min; 0 = compound-well median, 100 = enzyme-acceptor control; 0.3% of 6,700 active; activation, % at 11.2 µM;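 active = mean percent activation in the counterscreen above 29.09%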;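 also: counterscreen on off-target GPR119 to flag nonselective hits from the GPR151 activator screen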
Target sequence (Q8TDV5 whole entry, looked up): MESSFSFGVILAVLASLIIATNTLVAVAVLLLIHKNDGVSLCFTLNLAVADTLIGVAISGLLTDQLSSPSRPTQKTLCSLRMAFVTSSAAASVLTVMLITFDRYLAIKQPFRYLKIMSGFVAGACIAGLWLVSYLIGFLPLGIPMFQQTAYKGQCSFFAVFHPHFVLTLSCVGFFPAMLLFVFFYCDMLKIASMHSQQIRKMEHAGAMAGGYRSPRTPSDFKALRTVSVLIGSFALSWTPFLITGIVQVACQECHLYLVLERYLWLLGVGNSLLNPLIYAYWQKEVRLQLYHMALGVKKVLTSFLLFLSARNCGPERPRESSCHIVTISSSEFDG
The depositor's hits bear a star; . = no result given; ! = repeats disagree.

SMILES	GPR151 activ	TEAD-YAP block	FBW7 activator	MITF primary	GPR151 conf act	GPR119 counter
COC(=O)C1=CN(C2CC2)C=C(C(=O)OC)C1c1cccc(OC)c1	5.5*	4	0	-14	1	13
COc1ccc(NC(=O)CCC(=O)Oc2ccc(C)cc2)cc1	16*	1	0	-4	-1	-6
Cc1c(Cl)ccc(OCCN2CCNCC2)c1C	0	-1	0	11	.	.
Cc1c(C(=O)Nc2nc3ccccc3s2)sc2ncn(CC(=O)N3CC(C)CC(C)C3)c(=O)c12 (stereo not drawn)	-1	0	0	3	.	.
Cc1ccc(C2=NN(S(C)(=O)=O)C(c3ccccc3F)C2)cc1 (stereo not drawn)	0	-40	0	-3	.	.
COc1ccc(Nc2nc(C)c3ccccc3n2)cc1	1	-51	0	3	.	.
Cc1ccc(-c2cn(-c3ccc(F)cc3)c(SCC(=O)Nc3ccccc3)n2)cc1	-1	-10	0	-8	.	.
O=[N+]([O-])c1ccc(/C=C/c2nc3ccc([N+](=O)[O-])cc3[nH]2)cc1	2	4	0	2	.	.
CCc1c(C)c2ccc(OCC(=O)OC)c(C)c2oc1=O	5.1*	6	0	2	0	-8
Cc1ncn(-c2ccc(Nc3nccc(Nc4cccnc4)n3)cc2)n1	0	6	0	8	.	.
CCOc1ccc(Nc2n[nH]c(=S)n2-c2ccc(OCC)cc2)cc1	6.3*	4	0	0	1	5
Cc1ccc2nc(C3CCCCN3C(=O)C3CC(=O)N(C)C3)[nH]c2c1 (stereo not drawn)	0	-3	0	15	.	.
CCCCCC(=O)Nc1ccc(OC)cc1	-1	-42	0	-4	.	.
COc1ccccc1Cn1c(=S)[nH]c2cc(C(=O)N3CCC(C(N)=O)(N4CCCCC4)CC3)ccc2c1=O	5.8*	11	0	7	2	10
O=Cc1cccc2cccc(C(=O)O)c12	2	7	0	4	.	.
O=C(Nc1cccnc1)c1nn2cccnc2c1Cl	-2	-29	0	9	.	.
CC1(C)CC(=O)C2=C(C1)NC(=O)CC2c1ccc(F)cc1 (stereo not drawn)	1	-4	0	2	.	.
CCc1ccc(OCC(=O)N/N=C/c2ccc(O)cc2)cc1	5.2*	10	1	6	-1	-4
O=c1[nH]cc(N=Cc2ccc([N+](=O)[O-])cc2)c(=O)[nH]1	6.5*	-9	0	-2	-1	-1
O=C(Nn1c(-c2ccc(F)cc2)nc2ccccc2c1=O)c1cncc(Br)c1	5.5*	0	1	21	0	12
CC(NC(=O)CCn1c(=O)[nH]c2ccsc2c1=O)C12CC3CC(CC(C3)C1)C2 (stereo not drawn)	12*	6	0	2	0	13
COc1ccc(S(=O)(=O)Nc2cccc3c([N+](=O)[O-])cccc23)cc1OC	6.0*	-20	0	-7	0	7
CC(C)c1nnc(-c2cc3ccccc3n2Cc2ccccc2)o1	5.6*	-6	0	-11	-1	-13
CCC(=O)Nc1c2c(nc3c1CCC3)CCCC2	-1	-3	0	8	.	.
COCCNS(=O)(=O)c1ccc(OC)c(I)c1	9.4*	3	0	-10	1	9
SMILES	GPR151 activ	TEAD-YAP block	FBW7 activator	MITF primary	GPR151 conf act	GPR119 counter
O=C(C1c2ccccc2Oc2ccccc21)N1CCC(Cc2ccccc2)CC1	-2	-13	0	-8	.	.
COc1ccc([N+](=O)[O-])cc1NC(=O)/C=C/c1ccc(F)cc1	8.8*	19	0	12	0	-15
Fc1ccc(CSc2ccc3nnc(-c4cccnc4)n3n2)cc1	5.3*	-16	-1	-2	0	1
Nc1ccc(NC(=S)NC2CCCCC2)cc1[N+](=O)[O-]	1	-26	-1	11	.	.
CCn1c(C)[n+](CCOC(C)=O)c2cc(Cl)c(Cl)cc21	0	-6	0	-1	.	.
O=C(Cn1ncc2ccccc21)Nc1ccccc1Br	-2	-4	1	16	.	.
Cc1cccc(-c2cnc(C)nc2C2CCCN(C(=O)CN(C)C)C2)c1 (stereo not drawn)	14*	-1	0	-3	1	-1
CN1CCC(=NNC(=O)c2ccccc2)CC1	-2	-50	0	19	.	.
Cc1ccccc1NC(=S)Nc1cccnc1	-1	1	0	9	.	.
Cn1cc(CN[C@H]2C[C@H]3C(=O)N[C@@H](CO)C(=O)N3C2)c(-c2ccccc2)n1	1	-6	0	-9	.	.
O=C(Nc1ccc(C23CC4CC(CC(C4)C2)C3)cc1)c1cc([N+](=O)[O-])ccc1Cl	0	30	0	12	.	.
Cc1cn2c3c(=O)n(CC(C)C)c(=O)n(C)c3nc2n1C	5.6*	5	0	13	-1	6
Cc1nn(C)c(C)c1-c1nc(C(=O)NC2CCN(Cc3ccccc3)CC2)cs1	8.7*	-16	0	8	0	-7
CCN1CCCC1CNC(=O)NC1CC(=O)N(c2ccc(C)c(C)c2)C1 (stereo not drawn)	7.0*	-13	-1	4	0	3
O=C(CN(c1cccc(Cl)c1)S(=O)(=O)c1ccccc1)N1CCCC1	0	4	1	4	.	.
Cc1ccc(-c2ncn(-c3ccc(Nc4ncc5ccc(Br)cc5n4)cc3)n2)cn1	1	4	0	-7	.	.
O=C(CN1C(=O)[C@H]2CCCN2C(=O)c2ccccc21)Nc1cccc2ccccc12	6.8*	-2	0	-12	1	1
COc1ccc(C(=O)NC(CCSC)C(=O)N2CCN(c3ncccn3)CC2)cc1 (stereo not drawn)	1	8	0	-1	.	.
CCOc1ccc(-c2ccc(C)c(NS(=O)(=O)c3ccc(NC(=O)CC)cc3)c2)nn1	-1	-26	0	11	.	.
O=C(CCC(=O)Nc1ccc2c(c1)OCCO2)Nc1ccc(OCc2ccccc2)cc1	0	3	0	3	.	.
O=C1OC(c2cccc(Cl)c2)=N/C1=C\c1cccc(Cl)c1	0	-12	0	-13	.	.
NC(=O)c1ccc2nc(N3CCN(c4ccccn4)CC3)sc2c1	8.1*	-49	0	-6	0	-2
O=[N+]([O-])c1ccc(C(Nc2nccs2)c2ccc3cccnc3c2O)cc1 (stereo not drawn)	-1	27	-2	18	.	.
Cn1nnc2c(N3CCC4(CC3)OCCO4)nc(Cc3ccc(Cl)cc3Cl)nc21	6.8*	8	0	2	0	3
O=S(=O)(Cc1ccc2c(c1)OCO2)c1ccc2ccccc2c1	5.8*	-7	0	12	0	-12
